Experiment [1] concerns the target Retinoic acid receptor RXR-alpha (Homo sapiens) (UniProt P19793). Briefly: qHTS assay to identify small molecule agonists of the RXR signaling pathway (AID 1159527; calls by dose curve; note: nearly all actives have a fitted effect of over 35% in size; note: potency is the fitted concentration of half-maximal effect). The following applies: HEK293T RXRa-UAS-bla, beta-lactamase ratio, 16 h; series mostly up to 76.8 µM. An outline of the steps: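 Agonist mode; 9-cis retinoic acid positive control. HEK 293T UAS-bla reporter cells, 2% charcoal-stripped FBS, 16 hr compound exposure at 37 C/5% CO2. LiveBLAzer B/G FRET substrate 2 hr RT; ex 405, em 460/530 nm.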
On the technique in general: In qHTS, concentration-response curves come from the screen itself.

Experiment [2] is described as follows: qHTS assay to identify small molecule agonists of the RXR signaling pathway - cell viability counter screen (AID 1159529). Note: nearly all actives have a fitted effect of over 50% in size. As to conditions: RXR-alpha-bla HEK293T viability, CellTiter-Glo, 16 h; series mostly up to 76.8 µM. An outline of the steps:
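Luminescence from CellTiter-Glo (30 min, RT) measured viability in the same wells as the beta-lactamase reporter readout. Cells: GeneBLAzer RXR-alpha HEK 293T, 2% charcoal-stripped FBS. Compound exposure 16 hr, 37 C.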

Experiment [3] is described as follows: qHTS assay to identify small molecule antagonists of the retinoid acid receptor (RAR) signaling pathway - cell viability counter screen (AID 1159551). Note: nearly all actives have a fitted effect of over 35% in size. The following applies: C3RL4 cells viability, ATP luminescence (CellTiter-Glo), 6 h; series mostly up to 92.4 µM. The method in brief:
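Retinol-stimulated (1 uM final) C3RL4 cells, compound 6 h, 37 C; readout CellTiter-Glo luminescence (ATP) after 30 min RT incubation.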

A short description of experiment [4]: qHTS assay to identify small molecule antagonists of the retinoic acid receptor (RAR) signaling pathway (AID 1159552; note: nearly all actives have a fitted effect of over 50% in size). The following applies: C3RL4 RARE luciferase reporter, retinol-stimulated, 6 h; series mostly up to 92.4 µM. An outline of the steps:
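Luminescence from a RARE luciferase reporter in C3RL4 cells served as read-out. Cells received compounds together with 1 uM final retinol and incubated 6 hr at 37 C before detection reagent was added for 30 min at room temperature.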

Experiment [5] is described as follows: qHTS assay to identify small molecule agonists of the retinoic acid receptor (RAR) signaling pathway (AID 1159553). Note: potency is the fitted concentration of half-maximal effect. The following applies: C3RL4 RARE luciferase reporter, agonist, 6 h; series mostly up to 73.3 µM. The method in brief:
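Reporter readout comes from luciferase under RARE control in C3RL4 cells; compound exposure lasts 6 hr at 37 C in 5% CO2, and luminescence is recorded following a 30 min room-temperature incubation with reagent.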

Results on 39 compounds are retold here after PubChem BioAssay (Tox21).

SMILES strings stand for the structures. Results filed as inconclusive are left out. Unmarked numbers belong to inactive results. Calls of active or inactive are those of the source. Unless noted, calls come from the whole dose curve; as a rule, active = well fitted curve in the direction sought with a large enough effect in the repeat runs; inconclusive = weak or mixed curves; inactive = no such curve, though single readings can be large; an effect the other way counts as inactive or inconclusive.
% is set by controls: 0 for no effect and ±100 for the full control effect.

Chain of Retinoic acid receptor RXR-alpha (Homo sapiens) (P19793 whole entry, looked up): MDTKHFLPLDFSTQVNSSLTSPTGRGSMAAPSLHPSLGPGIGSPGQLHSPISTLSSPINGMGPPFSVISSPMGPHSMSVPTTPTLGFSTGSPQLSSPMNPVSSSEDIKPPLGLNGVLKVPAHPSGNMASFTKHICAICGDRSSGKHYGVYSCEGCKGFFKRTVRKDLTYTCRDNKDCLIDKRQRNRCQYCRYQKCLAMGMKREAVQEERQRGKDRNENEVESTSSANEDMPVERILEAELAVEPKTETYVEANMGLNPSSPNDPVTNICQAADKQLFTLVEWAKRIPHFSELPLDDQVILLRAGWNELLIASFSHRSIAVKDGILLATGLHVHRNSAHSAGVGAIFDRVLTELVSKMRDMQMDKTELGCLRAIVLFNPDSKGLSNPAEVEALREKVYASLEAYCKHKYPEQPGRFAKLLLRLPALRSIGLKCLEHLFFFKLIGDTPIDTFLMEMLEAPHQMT

For the compound `COc1cc(Cl)ccc1Cl`, the Potency entry in experiment [1], in experiment [2], in experiment [4] and in experiment [5] was “inactive” each time. In experiment [3], the call was inactive.
For the compound `COC(=O)c1ccc(OC)cc1`, the Potency result in experiment [1], in experiment [2], in experiment [4] and in experiment [5] was “inactive” throughout. In experiment [3], the compound was called inactive.
With `COC(=O)C(C)O` (stereo not given), in experiment [1], the Potency was 12.6 µM (active). Also, the Potency entry in experiment [2], in experiment [4] and in experiment [5] was “inactive” throughout. The compound was classed as inactive in experiment [3].
Consider `Cc1cc(NS(=O)(=O)c2ccc(N)cc2)nc(C)n1`, for which the Potency entry in experiment [1], in experiment [2], in experiment [4] and in experiment [5] was “inactive” throughout. Further, the result in experiment [3] was inactive.
`Oc1ccccc1C=NCc1ccccc1`: the Potency entry in experiment [1], in experiment [2], in experiment [4] and in experiment [5] was “inactive” each time. In experiment [3], the outcome was inactive.
On to `NC(=O)NS(=O)(=O)c1ccc(Cl)cc1`, for which the Potency entry in experiment [1], in experiment [2], in experiment [4] and in experiment [5] was “inactive” throughout. The call in experiment [3] was inactive.
As for `CC(CNC1CCCCC1)OC(=O)c1ccccc1` (stereo not given), the Potency entry in experiment [1], in experiment [2], in experiment [4] and in experiment [5] was “inactive” throughout. Moreover, the outcome in experiment [3] was inactive.
`CC(=O)N[C@@H](CC(C)C)C(=O)O`: the Potency entry in experiment [1], in experiment [2], in experiment [4] and in experiment [5] was “inactive” each time. In experiment [3], the outcome was inactive.
For the compound `CC/C=C\CCOC(=O)C(C)C`, the Potency entry in experiment [1], in experiment [2], in experiment [4] and in experiment [5] was “inactive” each time. In experiment [3], the compound was classed as inactive.
As to `CC(C)(CO)[C@@H](O)C(=O)NCCC(=O)O`, the Potency entry in experiment [1], in experiment [2], in experiment [4] and in experiment [5] was “inactive” each time. In experiment [3], the result was inactive.
For `CCCCCCCOC(=O)CCC`, the Potency entry in experiment [1], in experiment [2], in experiment [4] and in experiment [5] was “inactive” in each case. In addition, the outcome in experiment [3] was inactive.
For `C=O`, the Potency result in experiment [1], in experiment [2], in experiment [4] and in experiment [5] was “inactive” in each case. In addition, in experiment [3], the result was inactive.
On to `CCC(=O)Nc1ccc(O)cc1`, for which the Potency result in experiment [1], in experiment [2], in experiment [4] and in experiment [5] was “inactive” each time. For the same compound, in experiment [3], the result was inactive.
For `CC1(C)C(=O)N(Cl)C(=O)N1Br`, the Potency result in experiment [1], in experiment [2], in experiment [4] and in experiment [5] was “inactive” throughout. The compound was classed as inactive in experiment [3].
For `CC(C)C[C@H](NC(=O)OCC1c2ccccc2-c2ccccc21)C(=O)O`, the Potency entry in experiment [1], in experiment [2] and in experiment [4] was “inactive” throughout. For the same compound, the result in experiment [3] was inactive. In experiment [5], the Potency is 1.72 µM (active).
With `OCCN1CCN(CCO)CC1`, the Potency entry in experiment [1], in experiment [2], in experiment [4] and in experiment [5] was “inactive” each time. The outcome in experiment [3] was inactive.
On to `FC(F)(F)c1ccccc1`, for which the Potency entry in experiment [1], in experiment [2], in experiment [4] and in experiment [5] was “inactive” each time. Besides, the outcome in experiment [3] was inactive.
As for `O=C(O[C@@H](C(=O)O)[C@@H](OC(=O)c1ccccc1)C(=O)O)c1ccccc1`, the Potency entry in experiment [1], in experiment [2], in experiment [4] and in experiment [5] was “inactive” throughout. For the same compound, the outcome in experiment [3] was inactive.
On to `N#CSCC(=O)O`, for which the Potency result in experiment [1], in experiment [2], in experiment [4] and in experiment [5] was “inactive” each time. In addition, the result in experiment [3] was inactive.
For the compound `OC[C@H]1O[C@@H](O[C@H]2[C@H](O)[C@@H](O)[C@H](O)O[C@@H]2CO)[C@H](O)[C@@H](O)[C@H]1O`, the Potency entry in experiment [1], in experiment [2], in experiment [4] and in experiment [5] was “inactive” in each case. Besides, in experiment [3], the result was inactive.
`O=C1Nc2ccc([N+](=O)[O-])cc2C1=O`: the Potency result in experiment [1], in experiment [2], in experiment [4] and in experiment [5] was “inactive” in each case. The result in experiment [3] was inactive.
Turning to `CN1CCN(N)CC1`, the Potency result in experiment [1], in experiment [2], in experiment [4] and in experiment [5] was “inactive” in each case. Further, the outcome in experiment [3] was inactive.
With `CC(C)S`, the Potency entry in experiment [1], in experiment [2], in experiment [4] and in experiment [5] was “inactive” each time. For the same compound, the call in experiment [3] was inactive.
Regarding `CC/C=C\CCOC(=O)CCCCC`, the Potency entry in experiment [1], in experiment [2], in experiment [4] and in experiment [5] was “inactive” throughout. Further, the compound was called inactive in experiment [3].
With `C=CCc1cc(OC)c(O)c(C(=O)NCCO)c1`, the Potency result in experiment [1], in experiment [2], in experiment [4] and in experiment [5] was “inactive” in each case. Also, in experiment [3], the compound was called inactive.
For the compound `CC(=O)O[C@H]1CC[C@@]2(C)C(=CC[C@@H]3[C@@H]2CC[C@]2(C)C(C(C)=O)=CC[C@@H]32)C1`, the Potency entry in experiment [1], in experiment [2], in experiment [4] and in experiment [5] was “inactive” each time. Also, the call in experiment [3] was inactive.
For the compound `O=C1CCN(c2ccccc2)N1`, the Potency result in experiment [1], in experiment [2], in experiment [4] and in experiment [5] was “inactive” in each case. Besides, the compound was classed as inactive in experiment [3].
Take `NNS(=O)(=O)c1ccc(Oc2ccc(S(=O)(=O)NN)cc2)cc1`: the Potency entry in experiment [1], in experiment [2], in experiment [4] and in experiment [5] was “inactive” throughout. Besides, the call in experiment [3] was inactive.
For `CCCCC(=O)O[C@]1(C(=O)CO)[C@H](C)C[C@H]2[C@@H]3CCC4=CC(=O)C=C[C@]4(C)[C@@]3(F)[C@@H](O)C[C@@]21C`, the Potency entry in experiment [1], in experiment [2], in experiment [4] and in experiment [5] was “inactive” in each case. Further, the outcome in experiment [3] was inactive.
As to `CCN[C@H]1CN(CCCOC)S(=O)(=O)c2sc(S(N)(=O)=O)cc21`, the Potency entry in experiment [1], in experiment [2], in experiment [4] and in experiment [5] was “inactive” each time. Also, in experiment [3], the compound was classed as inactive.
Take `CCCS(=O)c1ccc2nc(NC(=O)OC)[nH]c2c1` (stereo not given): the Potency result in experiment [1], in experiment [2], in experiment [4] and in experiment [5] was “inactive” in each case. Besides, the result in experiment [3] was inactive.
On to `CCN(CC)CCNC(=O)COc1ccc(Cl)cc1`, for which the Potency entry in experiment [1], in experiment [2], in experiment [4] and in experiment [5] was “inactive” in each case. Moreover, the result in experiment [3] was inactive.
On to `CN1C(=O)CC(c2ccccc2)C1=O` (stereo not given), for which the Potency entry in experiment [1], in experiment [2], in experiment [4] and in experiment [5] was “inactive” each time. Also, the compound was classed as inactive in experiment [3].
For `CCOC(=O)[C@H](CCc1ccccc1)N[C@@H](C)C(=O)N1Cc2cc(OC)c(OC)cc2C[C@H]1C(=O)O`, the Potency result in experiment [1], in experiment [2], in experiment [4] and in experiment [5] was “inactive” in each case. Moreover, in experiment [3], the outcome was inactive.
`C1CSCCS1`: the Potency entry in experiment [1], in experiment [2], in experiment [4] and in experiment [5] was “inactive” each time. Besides, the compound was classed as inactive in experiment [3].
`O=c1oc2c(O)c(O)cc3c(=O)oc4c(O)c(O)cc1c4c23`: in experiment [1], the activation was 11.4% [at 15.8 µM]. The activity change, negative = cytotoxicity in experiment [2] was 8.17% [at 15.8 µM]; in experiment [3], -0.41% [at 19 µM]. Besides, the activity, negative = inhibition in experiment [4] was 3.23% [at 19 µM]. Also, the Potency result in experiment [5] is “inactive”.
Consider `CCc1nnc(NS(=O)(=O)c2ccc(N)cc2)s1`, for which the Potency entry in experiment [1], in experiment [2], in experiment [4] and in experiment [5] was “inactive” throughout. Also, the compound was called inactive in experiment [3].
As to `COC(=O)N[C@H](C(=O)N[C@@H](Cc1ccccc1)[C@@H](O)CN(Cc1ccc(-c2ccccn2)cc1)NC(=O)[C@@H](NC(=O)OC)C(C)(C)C)C(C)(C)C`, the Potency entry in experiment [1], in experiment [2], in experiment [4] and in experiment [5] was “inactive” throughout. Moreover, the outcome in experiment [3] was inactive.
Take `O=C1CCCc2ccccc21`: in experiment [1], the Potency was 6.99 µM (active). In addition, the Potency result in experiment [2], in experiment [4] and in experiment [5] was “inactive” each time. For the same compound, the result in experiment [3] was inactive.
